Consider 40 molecules from ChEMBL document CHEMBL3433997, “St. Jude Leishmania screening dataset” (2016).

The first experiment deals with Solute carrier family 2, facilitated glucose transporter member 1 (Homo sapiens) (UniProt P11166). Description: ST_JUDE_LEISH: Cytotoxicity at 2uM final concentration against transgenic Leishmania Mexicana promastigotes LmGLUT1 that are glucose transport deficient and complemented with the human glucose transporter GLUT1. Activity is measured by DNA content using SYBR green in vitro. Type of experiment: functional.
Solute carrier family 2, facilitated glucose transporter member 1 (Homo sapiens), sequence (P11166 whole entry): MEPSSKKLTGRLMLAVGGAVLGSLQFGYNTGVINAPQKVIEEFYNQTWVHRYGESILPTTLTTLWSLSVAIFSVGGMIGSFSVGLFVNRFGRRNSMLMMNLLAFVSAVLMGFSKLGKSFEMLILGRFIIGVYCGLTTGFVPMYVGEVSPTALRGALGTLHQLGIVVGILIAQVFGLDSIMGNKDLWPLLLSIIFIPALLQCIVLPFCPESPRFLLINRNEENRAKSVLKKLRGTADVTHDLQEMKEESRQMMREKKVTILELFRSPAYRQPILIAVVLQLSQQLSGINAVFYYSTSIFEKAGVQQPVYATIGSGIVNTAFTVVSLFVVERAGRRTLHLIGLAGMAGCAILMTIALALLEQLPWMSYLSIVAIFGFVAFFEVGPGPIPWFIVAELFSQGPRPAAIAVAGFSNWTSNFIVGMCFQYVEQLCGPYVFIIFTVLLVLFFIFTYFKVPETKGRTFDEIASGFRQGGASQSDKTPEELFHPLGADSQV
With `COc1ccc2nccc(N3C[C@H]4C[C@@H]3CN4CCNCc3ccc4c(n3)NC(=O)CS4)c2n1`, the inhibition is -0.98%.

Turning to `CCn1c(-c2nonc2N)nc2c(-c3ccccc3)ncc(OCCCCNCCc3ncc[nH]3)c21`, the inhibition is -0.2%.

For `COc1ccc2nc(C)cc(Nc3ccc(Cl)c(Cl)c3)c2c1`, the inhibition is 7.6%.

For `CNS(=O)(=O)CCNCc1ccc(-c2ccc3ncnc(Nc4ccc(OCc5ccccc5)cc4)c3c2)o1`, the inhibition was 6.09%.

On to `FC(F)(F)c1ccccc1OCc1cc(-c2ccncc2)c(COc2ccccc2C(F)(F)F)cc1C1=CCNCC1`, for which the inhibition worked out at 2.44%.

With `CS(=O)(=O)Nc1ccc2[nH]cc(C3CCN(CCCCCNC(=O)/C=C/c4ccc(Cl)c(Cl)c4)CC3)c2c1`, the inhibition is 3.05%.

Turning to `Cn1cnc2c(SCc3ccccc3OCc3ccccc3)ncnc21`, the inhibition turned out to be 6.91%.

With `COc1ccc(-c2ccc(NC(=O)c3cccc(C#N)c3)cc2)cc1CN1CCC(O)CC1`, the inhibition is -0.68%.

On to `COc1cc(F)c2ncc(Cl)c(CCN3CCC(NCc4ccc5c(c4)OCCO5)CC3)c2c1`, for which the inhibition is 41.6%.

For `CN(C)S(=O)(=O)c1ccc(Nc2nc(NCCC3C=NC=N3)nc3cc[nH]c(=O)c23)cc1` (stereo not given), the inhibition was found to be 4.88%.

In the case of `O=C(CN1CCCCC1)Nc1ccc(Nc2nccc(NCC(O)c3ccccc3)n2)cc1` (stereo not given), the inhibition turned out to be 11.7%.

With `COc1ccc2ncc(Cl)c(CCN3CCC(NCc4ccc5c(n4)NC(=O)CS5)CC3)c2c1`, the inhibition was found to be 7.16%.

With `COc1cc(Nc2nccc(N3CCC(NC(=O)c4cc5ccccc5s4)C3)n2)cc(OC)c1OC` (stereo not given), the inhibition was 0.5%.

Turning to `O=C(CCN1C(=O)c2ccccc2C1=O)N1CCN(CC=Cc2ccccc2)CC1`, the inhibition is -1.54%.

As for `CCc1c(CCNCCCCCCNCCc2ccc([N+](=O)[O-])cc2)ccc(OC)c1OC`, the inhibition came out at 12.1%.

Turning to `Cn1nc(-c2ccc(NC(=O)Nc3cc(C(F)(F)F)ccc3F)cc2)c2cnc(NCCc3c[nH]cn3)nc21`, the inhibition is 3.35%.

Consider `N#Cc1ccc(CN2CCCN(Cc3cccc(NC(=O)c4ccc(Cl)c(Cl)c4)c3)CC2)cc1`, for which the inhibition was found to be 9.73%.

For `NS(=O)(=O)c1cccc(Br)c1`, the inhibition came to 2.38%.

As to `CCN(CCCN1CCCCC1)c1cc(C)nc(Nc2ccc(C)c(Br)c2)n1`, the inhibition turned out to be 4.08%.

Turning to `O=c1c(NCCCN(Cc2ccc(F)cc2)c2ccccn2)c(NCc2cccnc2)c1=O`, the inhibition was determined as 1.33%.

For the molecule `O=c1cc(NCCCNCc2cc3c(Cl)cc(Cl)cc3[nH]2)[nH]c2ccccc12`, the inhibition was -0.67%.

`O=S(=O)(NCCN1CCCC1)c1cccc(-c2ccc(CNC3Cc4ccccc4C3)cc2)c1`: the inhibition was 30.3%.

As for `O=C(/C=C/c1ccc(Cl)cc1)NCCCCCN1CCCC(C(=O)Nc2ccc(F)c(Cl)c2)C1` (stereo not given), the inhibition was found to be 2.06%.

For the molecule `O=C(c1cc(C(=O)Nc2ccccc2)c(=O)n(-c2ccccc2)c1)c1cc(Cl)ccc1O`, the inhibition is 3.8%.

For the molecule `Cc1nc(C)c(-c2ccc(Oc3ccc(OC(F)(F)F)cc3)cc2)c(O)c1I`, the inhibition was -0.28%.

Regarding `COc1ccccc1CCNc1nc(C)cc(N[C@@H](Cc2ccccc2)C(=O)NCCCOC(C)C)n1`, the inhibition turned out to be 3.06%.

Regarding `CCN(CCCN1CCCC1)c1cc(C)nc(Nc2ccc(Cl)cc2)n1`, the inhibition worked out at 1.46%.

On to `Cc1ccc(O)c(CN2CCCC(COC(c3ccc(F)cc3)c3ccc(F)cc3)C2)c1` (stereo not given), for which the inhibition was 2.33%.

With `CC(=O)N/N=C/[C@H](CCc1ccccc1)NC(=O)[C@H](CC(C)C)NC(=O)c1ccc(OCCN2CCOCC2)cc1`, the inhibition was 2.92%.

As for `CC1CNC(c2cccc(NC(=O)Nc3cccc(C4=NC(C)CN4)c3)c2)=N1` (stereo not given), the inhibition came to 6.32%.

`Cc1ccc(Cn2ncc(N3CCCNCC3)c(Cl)c2=O)cc1NC(=O)Nc1ccc(-c2ccccc2)cc1`: the inhibition was determined as 3.82%.

As for `CN(C)CCOc1cc(NC(=O)Nc2ccc(-c3ccncc3)c(C(F)(F)F)c2)ccc1Cl`, the inhibition was 9.9%.

Take `COc1ccc(OCC(=O)Nc2cc(-c3nc4ccccc4[nH]3)ccc2Cl)cc1`: the inhibition came out at 6.17%.

For the molecule `Cc1ccc(NC(=O)c2ccc(N3CCN(c4ccncc4)CC3)cc2)cc1F`, the inhibition was found to be 68%.

On to `COc1ccc(-c2ccc(NC(=O)c3cccc(Cl)c3)cc2)cc1CN1CCN(C)CC1`, for which the inhibition came to 6.52%.

Take `CCc1cn2c3c(cc(C(=O)N[C@@H](Cc4cc(F)cc(F)c4)[C@H](O)CNC4CCCCC4)cc13)N(C)S(=O)(=O)CC2`: the inhibition came out at 0.79%.

In the case of `O=C(Nc1cccc(-c2csc(-c3nc4ccccc4[nH]3)c2)c1)c1cccnc1`, the inhibition was 1.57%.

Regarding `CCC(C)NCC(O)(c1ccc(Cl)cc1)c1ccc(Cl)cc1` (stereo not given), the inhibition is -2.33%.

For the molecule `COc1ccc(C2CC(=O)C3=C(C2)NC(C)=C(C(=O)OC(C)C)C3c2ccc(O)cc2)cc1OC` (stereo not given), the inhibition was 8.55%.

For `CCC[C@@H]([C@@H](CC1CCCCC1)C(=O)N[C@H](C(=O)Nc1nccs1)C(C)(C)SC)N(O)C=O`, the inhibition is 9.33%.

For another experiment, the target named is Hexose transporter 1 (Plasmodium falciparum) (UniProt O97467). The experiment in a line: ST_JUDE_LEISH: Cytotoxicity at 2uM final concentration against transgenic Leishmania Mexicana promastigotes LmPfHT that are glucose transport deficient and complemented with the Plasmodium falciparum hexose transporter. Activity is measured by DNA content using SYBR green in vitro. Type of experiment: functional.
On to `COc1ccc2nccc(N3C[C@H]4C[C@@H]3CN4CCNCc3ccc4c(n3)NC(=O)CS4)c2n1`, for which the inhibition worked out at 0.1%.

Consider `CCn1c(-c2nonc2N)nc2c(-c3ccccc3)ncc(OCCCCNCCc3ncc[nH]3)c21`, for which the inhibition was -0.76%.

In the case of `COc1ccc2nc(C)cc(Nc3ccc(Cl)c(Cl)c3)c2c1`, the inhibition stood at 14.2%.

Regarding `CNS(=O)(=O)CCNCc1ccc(-c2ccc3ncnc(Nc4ccc(OCc5ccccc5)cc4)c3c2)o1`, the inhibition was 6.17%.

On to `FC(F)(F)c1ccccc1OCc1cc(-c2ccncc2)c(COc2ccccc2C(F)(F)F)cc1C1=CCNCC1`, for which the inhibition was 2.17%.

On to `CS(=O)(=O)Nc1ccc2[nH]cc(C3CCN(CCCCCNC(=O)/C=C/c4ccc(Cl)c(Cl)c4)CC3)c2c1`, for which the inhibition was 3.77%.

Turning to `Cn1cnc2c(SCc3ccccc3OCc3ccccc3)ncnc21`, the inhibition turned out to be 5.44%.

For `COc1ccc(-c2ccc(NC(=O)c3cccc(C#N)c3)cc2)cc1CN1CCC(O)CC1`, the inhibition is -0.84%.

With `COc1cc(F)c2ncc(Cl)c(CCN3CCC(NCc4ccc5c(c4)OCCO5)CC3)c2c1`, the inhibition worked out at 54.6%.

Regarding `CN(C)S(=O)(=O)c1ccc(Nc2nc(NCCC3C=NC=N3)nc3cc[nH]c(=O)c23)cc1` (stereo not given), the inhibition is 5.35%.

As to `O=C(CN1CCCCC1)Nc1ccc(Nc2nccc(NCC(O)c3ccccc3)n2)cc1` (stereo not given), the inhibition is 9.59%.

As to `COc1ccc2ncc(Cl)c(CCN3CCC(NCc4ccc5c(n4)NC(=O)CS5)CC3)c2c1`, the inhibition stood at 11%.

`COc1cc(Nc2nccc(N3CCC(NC(=O)c4cc5ccccc5s4)C3)n2)cc(OC)c1OC` (stereo not given): the inhibition was 0.56%.

For `O=C(CCN1C(=O)c2ccccc2C1=O)N1CCN(CC=Cc2ccccc2)CC1`, the inhibition is -1.32%.

Take `CCc1c(CCNCCCCCCNCCc2ccc([N+](=O)[O-])cc2)ccc(OC)c1OC`: the inhibition was 10.1%.

`Cn1nc(-c2ccc(NC(=O)Nc3cc(C(F)(F)F)ccc3F)cc2)c2cnc(NCCc3c[nH]cn3)nc21`: the inhibition was determined as 3.29%.

Regarding `N#Cc1ccc(CN2CCCN(Cc3cccc(NC(=O)c4ccc(Cl)c(Cl)c4)c3)CC2)cc1`, the inhibition was 7.09%.

`NS(=O)(=O)c1cccc(Br)c1`: the inhibition is 0.12%.

For the molecule `CCN(CCCN1CCCCC1)c1cc(C)nc(Nc2ccc(C)c(Br)c2)n1`, the inhibition was determined as 6.82%.

For `O=c1c(NCCCN(Cc2ccc(F)cc2)c2ccccn2)c(NCc2cccnc2)c1=O`, the inhibition amounted to 1.81%.

Take `O=c1cc(NCCCNCc2cc3c(Cl)cc(Cl)cc3[nH]2)[nH]c2ccccc12`: the inhibition was -0.16%.

As to `O=S(=O)(NCCN1CCCC1)c1cccc(-c2ccc(CNC3Cc4ccccc4C3)cc2)c1`, the inhibition worked out at 16.9%.

`O=C(/C=C/c1ccc(Cl)cc1)NCCCCCN1CCCC(C(=O)Nc2ccc(F)c(Cl)c2)C1` (stereo not given): the inhibition amounted to 1.34%.

For the molecule `O=C(c1cc(C(=O)Nc2ccccc2)c(=O)n(-c2ccccc2)c1)c1cc(Cl)ccc1O`, the inhibition was determined as 3.56%.

Turning to `Cc1nc(C)c(-c2ccc(Oc3ccc(OC(F)(F)F)cc3)cc2)c(O)c1I`, the inhibition is 0.69%.

As to `COc1ccccc1CCNc1nc(C)cc(N[C@@H](Cc2ccccc2)C(=O)NCCCOC(C)C)n1`, the inhibition was determined as 3.2%.

With `CCN(CCCN1CCCC1)c1cc(C)nc(Nc2ccc(Cl)cc2)n1`, the inhibition was determined as 1.37%.

Turning to `Cc1ccc(O)c(CN2CCCC(COC(c3ccc(F)cc3)c3ccc(F)cc3)C2)c1` (stereo not given), the inhibition is -0.35%.

For `CC(=O)N/N=C/[C@H](CCc1ccccc1)NC(=O)[C@H](CC(C)C)NC(=O)c1ccc(OCCN2CCOCC2)cc1`, the inhibition was 6.88%.

For the molecule `CC1CNC(c2cccc(NC(=O)Nc3cccc(C4=NC(C)CN4)c3)c2)=N1` (stereo not given), the inhibition came to 8.33%.

`Cc1ccc(Cn2ncc(N3CCCNCC3)c(Cl)c2=O)cc1NC(=O)Nc1ccc(-c2ccccc2)cc1`: the inhibition worked out at 4.05%.

With `CN(C)CCOc1cc(NC(=O)Nc2ccc(-c3ccncc3)c(C(F)(F)F)c2)ccc1Cl`, the inhibition worked out at 9.02%.

Turning to `COc1ccc(OCC(=O)Nc2cc(-c3nc4ccccc4[nH]3)ccc2Cl)cc1`, the inhibition is 6.14%.

Turning to `Cc1ccc(NC(=O)c2ccc(N3CCN(c4ccncc4)CC3)cc2)cc1F`, the inhibition was determined as 74.7%.

Regarding `COc1ccc(-c2ccc(NC(=O)c3cccc(Cl)c3)cc2)cc1CN1CCN(C)CC1`, the inhibition was 4.97%.

`CCc1cn2c3c(cc(C(=O)N[C@@H](Cc4cc(F)cc(F)c4)[C@H](O)CNC4CCCCC4)cc13)N(C)S(=O)(=O)CC2`: the inhibition is 0.2%.

In the case of `O=C(Nc1cccc(-c2csc(-c3nc4ccccc4[nH]3)c2)c1)c1cccnc1`, the inhibition came out at 4.05%.

In the case of `CCC(C)NCC(O)(c1ccc(Cl)cc1)c1ccc(Cl)cc1` (stereo not given), the inhibition is -0.32%.

On to `COc1ccc(C2CC(=O)C3=C(C2)NC(C)=C(C(=O)OC(C)C)C3c2ccc(O)cc2)cc1OC` (stereo not given), for which the inhibition stood at 8.07%.

For `CCC[C@@H]([C@@H](CC1CCCCC1)C(=O)N[C@H](C(=O)Nc1nccs1)C(C)(C)SC)N(O)C=O`, the inhibition is 8.98%.

Broadly, the inhibition is the drop in the measured response relative to a control, in per cent.
